Here are results for seven sequences from the supplement of paper PMC6555819.

Holding throughout (experiment): PBM binding z-score (relative to random genomic background probes); higher = stronger binding; sequences stand for … in GC…GCGATTGACAGCGTAGAATGAAGG
Experiment [1] concerns FXR:RXRa (NR concentration 270 nM, RXRa partner concentration 90 nM). In outline: (§1)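 Probes were double-stranded and carried 34-nt variable regions with direct-repeat seeds, single-nucleotide variants, half-site ablations and random human genomic background sequences, printed on custom Agilent 4×180K protein-binding microarrays. Arrays were incubated 1 h with ligand-free nuclear receptor dimers in PBS pH 7.4, 2% milk, 0.02% Triton X-100, 1 mM DTT, 0.2 mg/mL BSA and 0.4 mg/ml salmon testes DNA. Antibodies against each partner (one per run) detected binding, and scanned fluorescence was regression-normalized. Binding z-scores use the random background probes as reference.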

For experiment [2], the system named is LXRa:RXRa (NR concentration 270 nM, RXRa partner concentration 90 nM). The method, boiled down:
as §1

The subject of experiment [3] is LXRa homodimer (NR concentration 270 nM). The method, boiled down: as §1
In experiment [4] the test system is LXRb:RXRa (NR concentration 270 nM, RXRa partner concentration 90 nM). The method, boiled down:
as §1

Experiment [5] concerns LXRb homodimer (NR concentration 270 nM). In outline: as §1
Experiment [6] deals with PPARa:RXRa (NR concentration 270 nM, RXRa partner concentration 90 nM). The method, boiled down:
as §1

The subject of experiment [7] is PPARg:RXRa (NR concentration 180 nM, RXRa partner concentration 90 nM). In outline:
as §1

Experiment [8] deals with PPARg:RXRa 270nM:90nM, anti-RXR (NR concentration 270 nM, RXRa partner concentration 90 nM). The method, boiled down:
as §1

In experiment [9] the test system is PPARg:RXRa 30nM:10nM, anti-RXR (NR concentration 30 nM, RXRa partner concentration 10 nM). In outline:
as §1

Experiment [10] deals with PPARg:RXRa 90nM:30nM, anti-RXR (NR concentration 90 nM, RXRa partner concentration 30 nM). The method, boiled down: as §1
Experiment [11] concerns PPARg:RXRa DBDmut IVT, anti-RXR (DBD mutation: RXRa K156A/R161A, NR concentration 270 nM, RXRa partner concentration 90 nM). The method, boiled down:
as §1

The subject of experiment [12] is PPARg:RXRa IVT, anti-PPARg (NR concentration 270 nM, RXRa partner concentration 90 nM). In outline:
as §1

Experiment [13] concerns PPARg DBDmut:RXRa IVT, anti-PPARg (DBD mutation: PPARg1 K132A/R137A, NR concentration 270 nM, RXRa partner concentration 90 nM). The method, boiled down:
as §1

Experiment [14] has as its system PPARg DBDmut IVT, anti-PPARg (DBD mutation: PPARg1 K132A/R137A, NR concentration 270 nM). The method, boiled down: as §1
The subject of experiment [15] is PPARg homodimer (NR concentration 180 nM). The method, boiled down:
as §1

Experiment [16] has as its system PXR:RXRa (NR concentration 270 nM, RXRa partner concentration 90 nM). In outline: as §1
Experiment [17] has as its system PXR homodimer (NR concentration 270 nM). The method, boiled down:
as §1

Experiment [18] deals with RARa:RXR (NR concentration 270 nM, RXRa partner concentration 90 nM). The method, boiled down:
as §1

The subject of experiment [19] is RARa homodimer (NR concentration 270 nM). The method, boiled down: as §1
Experiment [20] deals with RARb:RXRa (NR concentration 270 nM, RXRa partner concentration 90 nM). The method, boiled down:
as §1

For the sequence CCGACTGGGGCAAACGTTACCATACTCAGTACGA, the PBM binding z-score in [1] is -0.264; in [2], -0.168; in experiment [3], -0.00869; in experiment [4] it was -0.27; in experiment [5], -0.682; in experiment [6] it was 1.61. For the same sequence, the PBM binding z-score in [7] is 3.62; in experiment [8] it was 4.48; in experiment [9], 2.27; in experiment [10] it was 4.25; in [11] it was 5.15; in [12], 3.9. For the same sequence, the PBM binding z-score in experiment [13] was -0.175; in experiment [14], -0.646; in [15] it was 0.256; in experiment [16], -0.42; in experiment [17] it was -0.33; in experiment [18] it was -0.168. Besides, the PBM binding z-score in experiment [19] was -0.437; in [20], 0.494.

For the sequence GCGACTAGGGCAAAGCAGGTTACCATAAGGTTGG, the PBM binding z-score in [1] was 0.0913; in experiment [2] it was 0.121; in [3] it was -0.0293; in experiment [4], -0.376; in [5], -1.03; in [6], 1.17. Moreover, the PBM binding z-score was 1.63 in experiment [7]; 1.77 in [8]; -0.187 in [9]; 0.722 in experiment [10]; 4.76 in experiment [11]; 4.23 in experiment [12]. Besides, the PBM binding z-score in experiment [13] was -0.472; in experiment [14], -0.903; in experiment [15] it was 0.0824; in experiment [16], 0.293; in experiment [17] it was -0.481; in experiment [18], 0.775. For the same sequence, the PBM binding z-score in experiment [19] is -1.2; in experiment [20], 1.1.

For the sequence CCTACTGGGCCAAAAAGGTCATTCATGCCGATAA, the PBM binding z-score worked out at 3.81 in experiment [1]; 4.85 in experiment [2]; 4.27 in experiment [3]; 4.54 in [4]; 0.914 in [5]; 4.85 in experiment [6]. For the same sequence, the PBM binding z-score in experiment [7] amounted to 3.37; in experiment [8] it was 4.13; in [9], 1.87; in experiment [10] it was 3.58; in experiment [11], 3.69; in [12] it was 3.97. Further, the PBM binding z-score was -0.431 in experiment [13]; 0.123 in [14]; 4.57 in experiment [15]; 5.41 in experiment [16]; 4.84 in experiment [17]; 5.86 in experiment [18]. Further, the PBM binding z-score in experiment [19] is 2.12; in [20] it was 4.22.

For the sequence ACTAGCAGGGCAAGTTTGGGTCACTCAAACAAAG, the PBM binding z-score was 1.11 in experiment [1]; 0.854 in experiment [2]; -0.346 in [3]; 1.07 in experiment [4]; -0.746 in experiment [5]; 1.85 in [6]. Also, the PBM binding z-score in experiment [7] was 0.29; in experiment [8], 0.531; in [9], -0.392; in [10], 0.0112; in [11], 2.04; in experiment [12] it was 1.96. In addition, the PBM binding z-score in [13] was -0.127; in experiment [14], -0.121; in experiment [15] it was 0.449; in [16], 1.13; in experiment [17], -0.488; in experiment [18], 2.07. Moreover, the PBM binding z-score in experiment [19] was -0.817; in [20], 2.43.

For the sequence TCGAGTAGGTTACCAATGGGGCATTCATCTTTCT, the PBM binding z-score in experiment [1] was -0.000727; in experiment [2] it was 1.01; in [3], -0.201; in experiment [4], 1.21; in [5], -0.516; in experiment [6], 1.23. The PBM binding z-score in experiment [7] is 0.329; in experiment [8] it was 1.33; in experiment [9] it was 1.28; in experiment [10], 1.18; in experiment [11], 3.66; in [12] it was 2.75. Moreover, the PBM binding z-score was -0.207 in experiment [13]; -0.196 in [14]; 0.277 in experiment [15]; 0.256 in [16]; -0.536 in [17]; 0.587 in experiment [18]. Also, the figures for the PBM binding z-score in experiment [19] and in [20] were -0.332 and 0.994, respectively.

Turning to TAGCCTAGGTCTTGCGGGCCAGTATAGTGTCGGC, the PBM binding z-score in experiment [1] is -0.844; in experiment [2], -0.906; in [3] it was -0.807; in [4], -1.17; in experiment [5], -1.2; in [6] it was -0.636. For the same sequence, the PBM binding z-score is -0.663 in [7]; -0.775 in experiment [8]; -0.745 in experiment [9]; -1.05 in experiment [10]; -0.581 in experiment [11]; -0.0643 in [12]. The PBM binding z-score is -0.303 in experiment [13]; -0.84 in [14]; -1.39 in experiment [15]; -1.05 in experiment [16]; -1.29 in experiment [17]; -0.863 in experiment [18]. The PBM binding z-score is -1.17 in experiment [19] and -0.327 in experiment [20].

In the case of ACTATTAGTTGAGACGAGGGCAACGGATAGGTTG, the PBM binding z-score in experiment [1] is 0.259; in experiment [2], 0.127; in [3], -0.147; in [4] it was 0.0625; in experiment [5] it was 0.209; in [6], 0.0596. In addition, the PBM binding z-score in experiment [7] is 0.652; in experiment [8], -0.1; in experiment [9], -0.0194; in experiment [10] it was -0.207; in experiment [11] it was -0.0332; in experiment [12] it was 0.424. Moreover, the PBM binding z-score turned out to be 0.418 in [13]; 0.955 in experiment [14]; 0.155 in experiment [15]; 1.32 in experiment [16]; 0.265 in [17]; 1.26 in experiment [18]. Also, the PBM binding z-score in experiment [19] came to 0.262; in [20], 0.843.
